# Sampled rows, rich in hits. Any-hit rate of the full collection: about 4.1%.
# hgDAF-12 ag = H. glycines DAF-12 receptor agonists, primary screen, cell-based, luminescence, HEK293, GAL4 fusion, UAS-luciferase. Nuclear hormone receptor DAF-12 (Heterodera glycines), GAL4 fusion. HEK293 GAL4-hgDAF12 UAS-luciferase reporter, agonist luminescence; normalized to butyrate control. activation, % at 6.8 µM. actives 1.8% (n = 370,000). AID 687014, 2013;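 active = activation above a cutoff set at the mean of all screened compounds plus 3 SD, cut at about 10% in these data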;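 note: 0% = DMSO wells and 100% = sodium butyrate wells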
# DAX1 inh-1 = DAX1 (NR0B1) inhibitors on StAR promoter, primary screen, cell-based, luminescence, SF-1 (NR5A1), full-length DAX-1 | HEK293T StAR-luciferase reporter, SF-1/DAX-1 repression relief | inhibition, % at 6.8 µM | actives 1.1% (n = 370,000) | AID 652010, 2013;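 active = inhibition above the mean over all tested compounds plus 3 SD, cut at about 3.6% in these data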;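 note: 0% = DAX-1 cells with DMSO and 100% = cells lacking DAX-1 with DMSO; higher inhibition means more luminescence from relief of DAX-1 repression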
# hcDAF12 agonist = H. contortus DAF-12 nuclear receptor activators, primary screen, cell-based, luminescence, HEK293, lit1-tk-luc reporter; AID 652067, 2013; actives 1.4% (n = 370,000); HEK293 hcDAF-12 lit1-tk-luc reporter; 0% DMSO, 100% Δ7-dafachronic acid; activation, % at 6.8 µM;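 active = activation above the mean of all tested compounds plus 3 SD, cut at about 5.5% in these data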;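 note: 100% = response to 3 µM Δ7-dafachronic acid high control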
# DAX1 inh-2 = DAX1 (NR0B1) inhibitors, primary screen, cell-based, HEK293, Gal4-DAX1, luciferase luminescence; inhibition, % at 6.75 µM; actives 0.99% (n = 340,000); Nuclear receptor subfamily 0 group B member 1 (Homo sapiens), P51843; HEK293 Gal4-DAX1 luciferase reporter; AID 504766, 2011;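 active = inhibition above the mean over all tested compounds plus 3 SD, cut at about 4.2% in these data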;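 note: 0% = DAX1-transfected cells with DMSO and 100% = empty-vector control cells with DMSO; inhibition shows as a rise in luminescence from relieved DAX1 repression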
# Target sequence (P51843 207-470 limits assumed): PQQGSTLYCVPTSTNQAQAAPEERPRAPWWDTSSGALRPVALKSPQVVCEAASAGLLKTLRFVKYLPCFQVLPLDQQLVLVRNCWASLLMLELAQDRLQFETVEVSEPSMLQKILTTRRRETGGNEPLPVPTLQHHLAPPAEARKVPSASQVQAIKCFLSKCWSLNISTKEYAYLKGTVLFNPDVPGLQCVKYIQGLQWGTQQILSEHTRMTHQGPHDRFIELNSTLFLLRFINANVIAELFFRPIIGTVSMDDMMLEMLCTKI
# ssDAF-12 act = S. stercoralis DAF-12 nuclear receptor activators, primary screen, cell-based, luminescence, HEK293, GRIP1 co-expression, lit1-tk-luc. AID 652126, 2013. HEK293 ssDAF-12/GRIP1 lit1-tk-luc reporter; % of 3 µM dafachronic acid response. activation, % at 6.8 µM. actives 1% (n = 370,000);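 active = activation above the mean over all tested compounds plus 3 SD, cut at about 0.9% in these data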;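 note: 0% = DMSO-only wells and 100% = 3 µM delta7-dafachronic acid wells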
# The depositor's hits bear a star; / = no result shown; ! = not active in a repeat.
SMILES,hgDAF-12 ag,DAX1 inh-1,hcDAF12 agonist,DAX1 inh-2,ssDAF-12 act
C[C@H]1CNCCN1c1ccc(N2CC[C@H](O)C2)c(C#N)c1,-1.9,-0.8,-0.5,/,-0.8
CC(C)(C)n1nnnc1C1CN=C(c2ccccc2)c2cc(Cl)ccc2N1 (stereo unspecified),1.5,0.1,-1.6,/,-1.3
Cc1ccc(C2NC(=S)NC(c3ccc(C)cc3)C23C(=O)NC(=O)NC3=O)cc1 (stereo unspecified),0.9,0.2,2.1,4.3*,-1.2
CC1=CC(=O)NP(=O)(Oc2ccc3ccccc3c2)N1 (stereo unspecified),-0.4,0.6,-1.1,-0.3,-1.3
CC[C@@H]1C[C@H]2CC[C@H](O2)[C@H](C)C(=O)O[C@@H](C)C[C@@H]2CC[C@@H](O2)[C@@H](C)C(=O)O[C@H](C)C[C@H]2CC[C@H](O2)[C@H](C)C(=O)O[C@@H](C)C[C@@H]2CC[C@@H](O2)[C@@H](C)C(=O)O1,-10.8,-6.3,-6.4,/,-2.6
COC(=O)C1C(c2ccccc2)CC2CCC1N2C (stereo unspecified),-3.0,-0.6,-1.1,/,-0.9
c1ccc(Cn2nnnc2C2CN=C(c3ccccc3)c3ccccc3N2)cc1 (stereo unspecified),-1.3,-0.5,0.1,/,-1.3
CCOC(=O)[C@]12Cc3cc(OC)ccc3[C@H]1N(Cc1ccccc1)C(=O)c1cc(OC)ccc12,-6.4,-1.0,-1.7,/,0.5
CCOC(=O)CC[C@@H]1CC[C@]2(CCCN(Cc3ccncc3)C2)O1,-0.2,-0.1,-0.9,/,-0.9
CCOP(=O)(C#Cc1ccccc1)C(O)c1ccc(Br)cc1 (stereo unspecified),-1.9,-0.3,-1.8,4.6*,-1.5
C=Cn1ccnc1P(=S)(c1ccccc1)c1nccn1C=C,-4.3,-0.3,-0.2,0.1,-0.6
O=C1NC(=O)N(CCC2=CCCCC2)C(=O)/C1=C/c1cccs1,1.0,-0.1,0.6,/,1.7*
CCC(C)C1NC(=O)C2CCCN2C(=O)C(CC(C)C)OC(=O)CCNC(=O)C(C)N(C)C(=O)C(C(C)C)N(C)C1=O (stereo unspecified),-8.8,3.7*,-2.1,0.0,-1.4
COC(=O)[C@@]1(O)c2c(oc3cccc(O)c3c2=O)C=C[C@H]1O,-10.1,-3.8,-2.9,/,-1.1
O=C1NC(=O)N(CCC2=CCCCC2)C(=O)/C1=C/c1ccc(O)cc1,-1.1,0.0,0.2,0.9,-1.5
c1ccc(CN2CCc3nc4ccccc4cc3C2)cc1,12.5*,0.1,0.9,2.0,-0.7
N#Cc1ccc(NC(=S)N2Cc3cc(Br)ccc3-n3nncc3C2)cc1,1.5,-1.1,-1.4,/,-0.6
CN1CC(C(=O)c2ccc(Cl)cc2)C(c2ccc(N(C)C)cc2)C1 (stereo unspecified),0.4,1.0,0.8,4.2*,0.0
CC(C)(C)n1nnnc1C1CN=C(c2ccccc2)c2ccccc2N1 (stereo unspecified),10.8*,0.9,0.8,/,-0.7
CC/C(=N\Nc1cccc2ccccc12)c1c(O)[nH]c(=O)[nH]c1=O,1.3,-0.8,1.9,-2.5,1.3*
CCOP(=O)(OCC)C1(C(=O)O)CCCC1,-0.4,-0.5,-1.1,5.1*,-1.3
Cc1ccc(OP2(=O)Nc3cc(C)c(C)cc3S2)cc1 (stereo unspecified),4.3,1.1,5.7*,1.7,0.9
COc1ccc(NC(=S)NC(NC(=O)CF)C(Cl)(Cl)Cl)cc1[N+](=O)[O-] (stereo unspecified),4.4,0.0,-0.9,4.6*,-2.2
O=C(CCn1nc(-c2ccc(Cl)cc2)ccc1=O)N1CCC2(CC1)OCCO2,1.1,-0.4,-0.6,1.3,-1.9
CC1C2Cc3ccc(O)cc3C1(C)CCN2CC1CC1 (stereo unspecified),-5.1,1.6,-0.3,/,-0.9
SMILES,hgDAF-12 ag,DAX1 inh-1,hcDAF12 agonist,DAX1 inh-2,ssDAF-12 act
COc1ccc(-c2cc(=NCCCCCC(=O)O)c3cc(C)ccc3o2)cc1,10.6*!,2.4,2.5,0.7,-0.8
CC(=O)Nc1ccc(S(=O)(=O)N2Cc3cnnn3-c3ccccc3C2C#N)cc1 (stereo unspecified),2.1,3.7*,0.5,-0.6,-1.4
CCCCn1c(=O)c(C(=O)NCCc2ccccc2)c(O)c2ccccc21,0.8,-0.1,-2.1,5.1*,-1.9
CC(=O)Nc1ccc(C2CN(C)CC2C(=O)c2ccc(Cl)cc2)cc1 (stereo unspecified),0.8,4.2*,-0.2,-0.1,-0.9
O=C(Cn1nc(-c2ccc(Cl)cc2)ccc1=O)N1CCC2(CC1)OCCO2,-3.2,0.3,-1.0,4.4*,0.3
COP(=O)(C#Cc1ccccc1)C(O)c1ccc(Br)cc1 (stereo unspecified),-0.3,0.2,-1.1,1.1,-1.3
C=Cn1ccnc1P(=S)(c1ccc(Cl)cc1)c1nccn1C=C,0.4,-0.4,0.1,5.2*,0.5
COc1ccc(C(=O)C2CCCN(CC3CCCCC3)C2)cc1OC (stereo unspecified),3.9,3.9*,2.0,/,-0.6
CC/C(=N\Nc1ccccc1)c1c(O)[nH]c(=O)[nH]c1=O,2.2,0.5,1.1,2.0,-1.2
CCOC(=O)C1=C(C(=O)OCC)C2(c3ccccc3)c3ccccc3C1(C)N2C (stereo unspecified),-9.5,-2.7,-2.6,/,-1.3
C[C@H](NC(=O)OCc1ccccc1)[P+](=O)O,4.3,-0.8,-0.7,/,-1.1
C=CCCC(NC(=O)OCc1ccccc1)P(=O)(Oc1ccccc1)Oc1ccccc1 (stereo unspecified),3.6,/,-0.7,/,-1.0
CCOC(=O)[C@]12Cc3cc4ccccc4cc3[C@H]1N(Cc1ccccc1)C(=O)c1cc(OC)ccc12,4.8,3.7*,-0.1,/,-1.1
COc1cccc2c1C(=O)c1c(O)c3c(c(O)c1C2=O)CC(O)(C(C)=NO)CC3OC1CC(N)C(O)C(C)O1 (stereo unspecified),3.2,-2.8,4.8,-2.8,1.9*
CC(=O)N1c2ccccc2C(c2ccccc2)=NCC1C(=O)NC1CCCCC1 (stereo unspecified),2.2,-3.8,-2.0,/,0.0
CCCCCn1c(=O)c(C(=O)Nc2ccccc2)c(O)c2ccccc21,0.5,0.1,7.8*,-0.5,-0.3
Cc1ccc(-n2c(O)c(C=NCc3ccccn3)c(=O)[nH]c2=S)cc1,2.8,0.4,-0.4,5.1*,-0.9

# Source: PubChem BioAssay (The Scripps Research Institute Molecular Screening Center)
